The whole screen tested about 130,000 compounds, of which about 1,900 (1.5%) were called active. Another 5% or so got no clear call; they are omitted. Calls follow the shape of the dose curve; as a rule, active = well fitted cell-killing curve with a large enough effect; inconclusive = small, poorly fitted or top-dose-only effect; inactive = no such curve, though single readings can be large or run the other way. The sample as a whole holds a higher share of actives than the screen did.
Assay: qHTS Screen for Compounds that Selectively Target Cancer Cells with p53 Mutations: Cytotoxicity of p53ts Cells at the Nonpermissive Temperature; also: nearly all actives have a fitted effect of over 55% in size
Settings: H1299-p53A138V viability at 39C, ATP luminescence, 24 h; series mostly up to 46.1 µM; activity change, negative = cell killing: at the top concentration
% is scaled to controls: 0 for no effect and ±100 for the full control effect; potency is read from the fitted curve at half-maximal effect.

Structure (SMILES) | activity change, negative = cell killing | Potency
Cc1nnc(C)n1/N=C/c1ccc(C(C)C)cc1 | -10.4% (inactive) | –
CCOC(=O)c1ccc(NC(=O)c2nc(SCc3ccc(F)cc3)ncc2Cl)cc1 | -9.35% (inactive) | –
COc1ccc(-c2nc(S(=O)(=O)c3ccccc3)c(N3CCCCC3)o2)cc1 | 12.8% (inactive) | –
COC(=O)c1sc2ncccc2c1-n1c(C)ccc1C | -13.8% (inactive) | –
COc1ccccc1Nc1c2c(nc3ccc(NC(=O)/C=C/c4cc(OC)c(OC)c(OC)c4)cc13)CCCC2 | – | 15.8 µM (active)
CCOC(=O)c1scc(-c2ccccc2)c1S(=O)(=O)Nc1ccccc1F | -11.6% (inactive) | –
CCOc1ccc(Nc2c(S(=O)(=O)c3ccccc3)cnc3ccccc23)cc1 | -6.31% (inactive) | –
Cc1ccc(S(=O)(=O)/N=C(/Nc2ccccn2)c2ccc(Cl)cc2)cc1 | -15.9% (inactive) | –
CCOC(=O)C1CCN(c2csc3ccc(C)cc3c2=O)CC1 | -18.6% (inactive) | –
Cc1nn2c3cc(N4CCOCC4)ccc3nc2c2ccccc12 | – | 2 µM (active)
CN(c1nc2ccccc2n2c(-c3ccco3)nnc12)S(=O)(=O)c1ccccc1 | 1.85% (inactive) | –
N#Cc1ccccc1-c1ccc2ncnc(NCc3cccnc3)c2c1 | -2.85% (inactive) | –
O=C(c1cccc(C(=O)N2CCc3ccccc32)n1)N1CCc2ccccc21 | 1.43% (inactive) | –
CN(C)c1ccc(-c2nc(NCCN3CCOCC3)c3ccccc3n2)cc1 | – | 12.6 µM (active)
NC(=O)CSc1oc(-c2cccs2)nc1S(=O)(=O)c1ccccc1 | 11.5% (inactive) | –
CCc1ccc(-n2nnc(-c3nc(-c4ccccc4)no3)c2C)cc1 | -4.05% (inactive) | –
Cc1nn2c(=O)cc(COC(=O)c3ccccc3NC(=O)COc3ccccc3C)nc2s1 | -9.66% (inactive) | –
Cc1cccc(-n2ccnc2SCC(=O)Nc2cc(C(F)(F)F)ccc2Cl)c1 | -21.3% (inactive) | –
CCc1ccc(-n2nc(C)c3c(C)cc(=O)n(CC(=O)Nc4ccc(F)cc4C)c32)cc1 | -8.83% (inactive) | –
CCCCOc1ccc(C(=O)Nc2cccc(-c3nc4ccccc4o3)c2C)cc1 | 35.1% (inactive) | –
O=C(Nc1cccnc1)c1noc2c1CCCCC2 | – | 12.6 µM (active)
CN(C(=O)CN1C(=O)CCSc2ccc(S(=O)(=O)N3CCCC3)cc21)c1ccccc1 | -4.63% (inactive) | –
O=C(CSc1nnc(-c2ccccc2F)o1)Nc1cccc(C(F)(F)F)c1 | 8.67% (inactive) | –

Structure (SMILES) | activity change, negative = cell killing | Potency
CCOC(=O)c1c(C)oc2nc(C)nc(Nc3ccc(CC)cc3)c12 | 12.3% (inactive) | –
Cc1cn(C)c(CC(=O)NCc2ccc(Cl)cc2)c1C(=O)O | -8.42% (inactive) | –
Cc1ccc(Cl)cc1NC(=O)C1CCCN(c2cnccn2)C1 (configuration not stated) | -7.25% (inactive) | –
COc1ccccc1CNc1ncnc2ccc(-c3ccc4c(c3)OCO4)cc12 | -3.34% (inactive) | –
COc1ccc2cc(-c3nc(Cl)c4c5c(sc4n3)CC(C)CC5)c(=O)oc2c1 (configuration not stated) | 8.48% (inactive) | –
O=C(NCCS(=O)(=O)N1CCN(c2ccc(F)cc2)CC1)c1ccccc1Br | -17.1% (inactive) | –
CSc1oc(-c2cccs2)nc1S(=O)(=O)c1ccc(Br)cc1 | 17.8% (inactive) | –
CCOC(=O)CNC(=O)c1cc2c(=O)n3cccc(C)c3nc2s1 | -21.7% (inactive) | –
Cc1ccc(-c2nc(S(=O)(=O)c3ccc(C)cc3)c(N3CCCCCC3)o2)cc1 | 6.8% (inactive) | –
c1c2c(cc3sc(N4CCCCC4)nc13)OCCO2 | – | 2 µM (active)
O=C(COc1ccccc1F)Nc1ccc(C(=O)OCc2cc(=O)n3nc(C4CC4)sc3n2)cc1 | -13.1% (inactive) | –
COC(=O)c1sc(NC(=O)c2csc3c2CCCC3)nc1C | 12.2% (inactive) | –
Cc1cccc(NC(=O)c2cc(S(=O)(=O)N3CCC4(CC3)OCCO4)ccc2F)c1 | 5.17% (inactive) | –
c1ccc(-n2ncc(-c3nn[nH]n3)n2)cc1 | -2.58% (inactive) | –
CCOc1ccc(NC(=O)Cn2c(=O)n(CCCC(=O)NCc3ccc4c(c3)OCO4)c(=O)c3ccccc32)cc1 | 2.75% (inactive) | –
O=C(CN1CCN(c2ccccn2)CC1)N1CCc2ccccc21 | 19.6% (inactive) | –
CCOc1ccc(CCNC(=O)c2ccc3c(c2)sc2nc(-c4ccc(F)cc4)cn23)cc1OCC | -30% (inactive) | –
CC(=O)Nc1ccc(S(=O)(=O)N2CCN(C(=O)c3ccccc3F)CC2)cc1 | 3.21% (inactive) | –
CCN(CC)S(=O)(=O)c1cccc(C(=O)Nc2ccccc2)c1 | -12% (inactive) | –
c1coc(-c2nc3nc4ccccc4n3nc2-c2ccco2)c1 | -3.02% (inactive) | –
Cc1ccc(C)c(N2CCN(CCCNC(=O)Nc3ccc(Cl)cc3)CC2)c1 | – | 10 µM (active)
COc1ccc(CNC(=O)c2ccc3c(c2)nc2n3CCOC2)c(OC)c1 | -4.85% (inactive) | –
O=C(CCn1ccc2cc(S(=O)(=O)N3CCCC3)ccc21)NCc1cccc(Cl)c1 | -25.5% (inactive) | –

Structure (SMILES) | activity change, negative = cell killing | Potency
Cc1ccc(F)cc1NC(=O)c1cccc(N(C)C)c1 | -15.6% (inactive) | –
Cc1cccc(C(=O)NCCc2nc3ccccc3n2Cc2ccccc2Cl)c1 | -12.8% (inactive) | –
CCCc1nn2c(=O)cc(COC(=O)c3ccc(NC(=O)COc4ccc(F)cc4)cc3)nc2s1 | 11.1% (inactive) | –
COc1ccc(OCC(=O)Nc2cccc(C(=O)OCc3cc(=O)n4nc(C)sc4n3)c2)cc1 | -9.88% (inactive) | –
COc1ccc(N2C(=O)CS(=O)(=O)C23C(=O)N(Cc2ccc(C)cc2)c2ccccc23)cc1Cl (configuration not stated) | 21% (inactive) | –
CCc1ccc(NC(=O)CCS(=O)(=O)c2cc3c(cc2Cl)NC(=O)CO3)cc1 | -21.4% (inactive) | –
COc1ccc(CC(=O)NCCc2sc3nc(-c4ccc(OC)cc4)nn3c2C)cc1 | -18% (inactive) | –
COc1ccc(C(=O)Nc2nncs2)c(OC)c1 | -26.2% (inactive) | –
Cc1oc2ccc(O)c(CN3CCCCC3)c2c1C(=O)Nc1cccc(C(F)(F)F)c1 | – | 12.6 µM (active)
Cn1c(=NC(=O)c2cnccn2)sc2ccccc21 | – | 10 µM (active)
Cc1ccccc1NC(=O)c1ccccc1 | 2.54% (inactive) | –
O=C(Nc1nc2c(s1)CCCC2)c1ccccc1F | – | 10 µM (active)
O=c1oc2cc(O)ccc2cc1-c1ccc(F)cc1 | 7.63% (inactive) | –
COc1c2c(cc3occ(-c4ccc5c(c4)OCO5)c(=O)c13)OC(C)(C)C=C2 | – | 10 µM (active)
CCOC(=O)c1cccc(NC(=O)c2cc(CN3CCCC3)on2)c1 | -17.2% (inactive) | –
Cc1nc2ccn(Cc3cccs3)c(=O)c2cc1C(=O)NCc1ccc(Cl)cc1 | -19% (inactive) | –
Cc1ccn2c(Nc3ccc4c(c3)OCCO4)c(-c3ccc(C)s3)nc2c1 | – | 12.6 µM (active)
COc1ccc(CCN2C(=O)c3oc4cc(C)cc(C)c4c(=O)c3C2c2ccccc2F)cc1OC (configuration not stated) | -6.84% (inactive) | –
Cc1ccc(NC(=O)c2nc(S(=O)(=O)Cc3cccc(C)c3)ncc2Cl)cc1 | – | 10 µM (active)
O=C(c1cc(-c2ccc(F)cc2)on1)N1CCN(c2ccc(F)cc2)CC1 | 9.22% (inactive) | –
Cc1ccccc1-n1c(C)cc(/C=C2\NC(=O)NC2=O)c1C | – | 8.91 µM (active)
